“And” between values parts separate entries of the source, which are not always exact repeats. Equal entries are not always repeated. Values without a mark were called inactive. The source made the active and inactive calls. Unless noted, calls come from the whole dose curve; as a rule, active = well fitted inhibition curve with a large enough effect; inconclusive = small, poorly fitted or top-dose-only effect; inactive = flat fitted curve, though single readings scatter. Numbered stars: 1 amine (or outer) side, 2 acyl side, 3 side chain; on linkers, the order of the positions; unused ones are H or OH. Bridge positions count the residues as written; N and C are the ends. Square brackets hold non-standard residues; d marks the D form. Peptide text beside a SMILES is read from it. I, II: the chains in the order shown. Actinocin(9to1) = Cc1c2oc3c(C)ccc(C(=O)[*:1])c3nc-2c(C(=O)[*:2])c(N)c1=O; NMeV = CN[C@H](C(=O)O)C(C)C; Sar = CNCC(=O)O
Each molecule was assayed against DNA dC->dU-editing enzyme APOBEC-3G (Homo sapiens) (UniProt Q9HC16) (assay: qHTS for inhibitors of Vif-A3G interactions: Validation (AID 588379; note: 0% is about no effect)). Settings: Vif-A3G protein interaction assay; series mostly up to 46.1 µM; activity change, negative = inhibition: at the top concentration.
How it was run: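 Yellow fluorescence (Ex 488, Em 500-530) of Vif-coexpressing HeLa A3G-eYFP cells, scanned by Acumen cytometer, reports blocked A3G degradation. Cells plated at 700/well overnight at 37 deg C before compound addition, then a further overnight compound incubation at 37 deg C.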

Chain of DNA dC->dU-editing enzyme APOBEC-3G (Homo sapiens) (Q9HC16 whole entry, looked up): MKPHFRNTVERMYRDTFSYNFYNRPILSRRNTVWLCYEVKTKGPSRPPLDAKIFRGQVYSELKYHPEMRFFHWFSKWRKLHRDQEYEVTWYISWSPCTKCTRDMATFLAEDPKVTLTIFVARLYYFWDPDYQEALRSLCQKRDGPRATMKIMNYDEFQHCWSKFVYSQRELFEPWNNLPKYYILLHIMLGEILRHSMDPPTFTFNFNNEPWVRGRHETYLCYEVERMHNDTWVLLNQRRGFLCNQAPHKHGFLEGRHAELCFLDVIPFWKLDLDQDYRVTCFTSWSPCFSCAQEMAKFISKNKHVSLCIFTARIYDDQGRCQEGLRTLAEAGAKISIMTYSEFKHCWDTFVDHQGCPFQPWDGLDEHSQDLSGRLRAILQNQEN

Structure (SMILES)	activity change, negative = inhibition [%]	outcome
CC(C)(Oc1ccc(Cl)cc1)C(=O)O	1.14	–
Nc1nc2ncc(CNc3ccc(C(=O)N[C@@H](CCC(=O)O)C(=O)O)cc3)nc2c(=O)[nH]1	4.44	–
CN=C(NC#N)NCCSCc1csc(N=C(N)N)n1	-0.335	–
COc1c(C)c2c(c(O)c1C/C=C(\C)CCC(=O)O)C(=O)OC2	–	inactive
C[C@@H]1CN(CCCn2c3ccccc3c3ccccc32)C[C@H](C)N1	-10.3	–
CC[N+](CC)(CCNC(=O)C(=O)NCC[N+](CC)(CC)Cc1ccccc1Cl)Cc1ccccc1Cl	-1.8	–
CNCC[C@@H](Oc1ccccc1C)c1ccccc1	-5.6	–
CC(C)(CO)[C@@H](O)C(=O)NCCCO	1.69	–
CCN1CCC[C@H]1CNC(=O)c1c(OC)ccc(Br)c1OC	-16.7	–
COc1cccc2c1C(=O)c1c(O)c3c(c(O)c1C2=O)C[C@@](O)(C(C)=O)C[C@@H]3O[C@H]1C[C@H](N)[C@H](O)[C@H](C)O1	-11.6	–

These molecules were tested against Estrogen receptor (Homo sapiens) (UniProt P03372) (assay: qHTS assay for small molecule antagonists of estrogen receptor alpha signaling (AID 588513; active = well fitted curve in the direction sought with a large enough effect in the signal ratio, with a control signal flat, not every such curve was filed as active; inconclusive = small, poorly fitted or top-dose-only effect, or effect the other way, or a change in a side signal; inactive = no such curve, though single readings can be large or run the other way; the % refers to the signal ratio; note: potency is the fitted concentration of half-maximal effect; for activity, negative = inhibition: % is set by controls: 0 for no effect and ±100 for the full control effect)). Settings: ER-alpha-UAS-bla HEK293, beta-lactamase ratio, antagonist mode; series mostly up to 76.9 µM; activity, negative = inhibition: at the top concentration.
How it was run: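 Beta-lactamase reporter, antagonist mode, HEK 293 GripTite cells; 0.5nM E2 stimulus, 18 h, 37 C; CCF4 dye 2 h RT; fluorescence. IC50 and efficacy from Hill fits, normalized to E2 and DMSO.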

Chain of Estrogen receptor (Homo sapiens) (P03372 whole entry, looked up): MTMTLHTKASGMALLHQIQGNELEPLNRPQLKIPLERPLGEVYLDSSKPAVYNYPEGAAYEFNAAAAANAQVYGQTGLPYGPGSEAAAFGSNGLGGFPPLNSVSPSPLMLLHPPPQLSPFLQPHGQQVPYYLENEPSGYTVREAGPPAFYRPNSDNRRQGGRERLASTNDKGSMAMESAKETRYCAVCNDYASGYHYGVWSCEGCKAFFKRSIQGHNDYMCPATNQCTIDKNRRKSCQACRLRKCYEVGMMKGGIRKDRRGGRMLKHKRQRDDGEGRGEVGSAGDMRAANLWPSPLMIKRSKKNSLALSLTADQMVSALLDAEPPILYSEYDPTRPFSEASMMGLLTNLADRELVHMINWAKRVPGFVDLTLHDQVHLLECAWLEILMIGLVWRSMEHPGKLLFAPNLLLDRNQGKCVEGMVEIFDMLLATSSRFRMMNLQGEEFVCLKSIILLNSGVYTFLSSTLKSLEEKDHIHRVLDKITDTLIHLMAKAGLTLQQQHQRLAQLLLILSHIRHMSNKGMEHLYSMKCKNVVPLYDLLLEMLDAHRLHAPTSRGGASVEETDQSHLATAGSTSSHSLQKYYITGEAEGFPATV

Structure (SMILES)	activity, negative = inhibition [%]	Potency
O=C(O)CCCCC(=O)O	-21.4	–
CC(C)(C)CC(C)(C)c1ccc(OCCOCC[N+](C)(C)Cc2ccccc2)cc1	–	44.7 µM [inconclusive] (active)
C=C(CC)C(=O)c1ccc(OCC(=O)O)c(Cl)c1Cl	-6.51	–
Cc1cc(=O)n(-c2ccccc2)n1C	-16.1	–
Oc1c(Cl)cc(Cl)cc1Sc1cc(Cl)cc(Cl)c1O	–	39.8 µM [inconclusive] (active)
CC(O)C(=O)O (configuration not stated)	5.41	–
COc1cccc2c1C(=O)c1c(O)c3c(c(O)c1C2=O)C[C@@](O)(C(=O)CO)C[C@@H]3O[C@H]1C[C@H](N)[C@H](O)[C@H](C)O1	–	5.01 µM [inconclusive] (active) and 7.94 µM [inhibitor] (active)
CC(=O)O[C@]1(C(C)=O)CC[C@H]2[C@@H]3C[C@H](C)C4=CC(=O)CC[C@]4(C)[C@H]3CC[C@@]21C	3.95	–
Nc1ccc(C(=O)O)cc1	-4.21	–
C=CCc1ccc(O)c(OC)c1	-19	–
Cc1c2oc3c(C)ccc(C(=O)N[C@@H]4C(=O)N[C@H](C(C)C)C(=O)N5CCC[C@H]5C(=O)N(C)CC(=O)N(C)[C@@H](C(C)C)C(=O)O[C@@H]4C)c3nc-2c(C(=O)N[C@@H]2C(=O)N[C@H](C(C)C)C(=O)N3CCC[C@H]3C(=O)N(C)CC(=O)N(C)[C@@H](C(C)C)C(=O)O[C@@H]2C)c(N)c1=O (I: T[dV]P[Sar][NMeV] / II: T[dV]P[Sar][NMeV]; ester I:1-I:C, II:1-II:C; linker I:N-II:N via Actinocin(9to1))	–	35.5 nM [inconclusive] (active) and 35.5 nM [inhibitor] (active)
O=c1ccc2ccccc2o1	–	inactive
